In PubChem BioAssay (NCI):
About 83,000 compounds went through this panel and 20% of them were active in at least one assay; those are over-represented in the sample as a whole.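 Results are percent growth after 48 hours of single-concentration exposure. 100 means growth as in untreated cells, lower positive values show inhibition; negative values down to -100 show cell death.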 Values without a mark were called inactive. Active and inactive are the calls of the source. How the source made its calls: active means growth percent below 10; inactive means the rest.

Test system: EKVX NSCLC
Test: NCI-60 one-dose screen, 48 h (100 = growth as untreated, 0 = no growth, -100 = all killed)
Settings: 10 µM unless noted

| Structure (SMILES) | growth |
| --- | --- |
| Fc1ccc(C2=NN(c3ccccc3)C(c3sc(N(CCCl)CCCl)nc3Cl)C2)cc1 (stereo not drawn) | 84% |
| CC[C@H](C)[C@H](NC(=O)Nc1ccccc1)C(=O)N(C)[C@H](C[C@@H](OC(C)=O)c1nc(C(=O)N[C@@H](Cc2ccccc2)C[C@H](C)C(=O)OC)cs1)C(C)C | 33.2% |
| c1ccc(CCN2CCCCC2Cc2ccccc2)cc1 (stereo not drawn) | 93.4% |
| CC(=O)O[C@H]1CCC2(C)C(=CCC3C2CCC2(C)/C(=N/OC(=O)c4ccc(N(CCCl)CCCl)cc4)CCC32)C1 (stereo partly drawn) | 23.1% |
| O=C(N/N=C/c1ccc(N(CCCl)CCCl)cc1)c1cc(=O)[nH]c(=O)[nH]1 | 115% |
| O=[As]c1ccc(C(=O)c2ccc(Oc3ccccc3)cc2)cc1 (stereo not drawn) | -80.8% (active) |
| O=[N+]([O-])c1cc([N+](=O)[O-])c(Cl)c(Cl)c1Cl | 67.4% |
| COc1ccc2c(c1)NC1=C(C(=O)OC1)C2c1cc(OC)c(OC)c(OC)c1 (stereo not drawn) | 53.8% |
| CC(C)(O)/C=C/C(=O)[C@](C)(O)[C@H]1[C@H](O)C[C@@]2(C)[C@@H]3CC=C4[C@@H](C=C(O)C(=O)C4(C)C)[C@]3(C)C(=O)C[C@]12C | -10.9% (active) |
| C[C@]12CCc3sc(-c4ccc(Cl)cc4)nc3C1=CC[C@@H]1[C@@H]2CC[C@]2(C)C(=O)CC[C@@H]12 | 72.3% |
| C=CCC1(CC)C(=O)NC(=S)NC1=O | 105% |
| NC(Cc1ccc2c(c1)OCO2)c1ccc2c(c1)OCO2 (stereo not drawn) | 126% |
| O=C(CF)N(O)c1ccc(/C=C/c2ccccc2)cc1 | 98.5% |
| COc1ccc(/C=C(/C(=O)N2CCCC2)c2cc(OC)c(OC)c(OC)c2)cc1N | 52.8% |
| Nc1c(Br)cc([N+](=O)[O-])cc1[N+](=O)[O-] | 93.6% |
| Oc1ccc(O)c2c1C1(Cl)C(Cl)=C(Cl)C2(Cl)C1(Cl)Cl | 34.3% |
| CCCCNCCc1ccccn1 | 120% |
| CNC(=O)Oc1cccc(OC)c1 | 95.5% |
| C=C=[CH][Sn]([c]1ccccc1)([c]1ccccc1)[c]1ccccc1 | -32.7% (active) |
| NC(=O)SCC(=O)Nc1ccc([As](=O)(O)O)cc1 | 111% |
| C[C@]12CC[C@H]3[C@@H](C[C@@H]4N=C(c5ccc(O)cc5)S[C@@]45C[C@H](O)CC[C@]35C)[C@@H]1CC[C@@H]2O | 63.6% |
| Nc1c(Br)cc2c3c(cccc13)-c1ccccc1-2 | 53.1% |
| COc1cc2c(cc1OC)CN(C)C(C)C2 (stereo not drawn) | 109% |
| c1ccc2nc(OCCN3CC3)ccc2c1 | 80.7% |
| c1ccc(-c2ccc3ccccc3[o+]2)cc1 | 87.1% |
| CSc1ccccc1NP1(=O)OCC(C)([N+](=O)[O-])CO1 (stereo not drawn) | 97.8% |
| CCCC(C)(C)c1ccc2c(c1)OC(C)(C)[C@@H]1CC=C(C)C[C@@H]21 | 106% |
| OC1(c2ccc(Cl)cc2Cl)c2ccccc2C2=NCCN21 (stereo not drawn) | 97.9% |
| CC1(CF)NC(=O)NC1=O (stereo not drawn) | 104% |

Test system: SN12C renal
Test: as above
Settings: 10 µM unless noted

| Structure (SMILES) | growth |
| --- | --- |
| Fc1ccc(C2=NN(c3ccccc3)C(c3sc(N(CCCl)CCCl)nc3Cl)C2)cc1 (stereo not drawn) | 86.9% |
| CC[C@H](C)[C@H](NC(=O)Nc1ccccc1)C(=O)N(C)[C@H](C[C@@H](OC(C)=O)c1nc(C(=O)N[C@@H](Cc2ccccc2)C[C@H](C)C(=O)OC)cs1)C(C)C | 46.6% |
| c1ccc(CCN2CCCCC2Cc2ccccc2)cc1 (stereo not drawn) | 99.2% |
| CC(=O)O[C@H]1CCC2(C)C(=CCC3C2CCC2(C)/C(=N/OC(=O)c4ccc(N(CCCl)CCCl)cc4)CCC32)C1 (stereo partly drawn) | 47.3% |
| O=[As]c1ccc(C(=O)c2ccc(Oc3ccccc3)cc2)cc1 (stereo not drawn) | -98.4% (active) |
| O=[N+]([O-])c1cc([N+](=O)[O-])c(Cl)c(Cl)c1Cl | 19.4% |
| Cc1cc(NC(=O)NCCOc2ccc(N3C(N)=NC(N)=NC3(C)C)cc2Cl)ccc1S(=O)(=O)F | 7.66% (active) |
| COc1ccc2c(c1)NC1=C(C(=O)OC1)C2c1cc(OC)c(OC)c(OC)c1 (stereo not drawn) | 23.1% |
| C=CCc1ccc(OC(=O)Cc2ccccc2)c(OC)c1 | 99.5% |
| CC(C)(O)/C=C/C(=O)[C@](C)(O)[C@H]1[C@H](O)C[C@@]2(C)[C@@H]3CC=C4[C@@H](C=C(O)C(=O)C4(C)C)[C@]3(C)C(=O)C[C@]12C | 7% (active) |
| C[C@]12CCc3sc(-c4ccc(Cl)cc4)nc3C1=CC[C@@H]1[C@@H]2CC[C@]2(C)C(=O)CC[C@@H]12 | 65.9% |
| NC(Cc1ccc2c(c1)OCO2)c1ccc2c(c1)OCO2 (stereo not drawn) | 94% |
| O=C(CF)N(O)c1ccc(/C=C/c2ccccc2)cc1 | 26.6% |
| COc1ccc(/C=C(/C(=O)N2CCCC2)c2cc(OC)c(OC)c(OC)c2)cc1N | 40.8% |
| Nc1nc(N)c(-c2ccc(Cl)c(Cl)c2)c(/C=C/c2ccc(S(=O)(=O)F)cc2)n1 | 93.1% |
| Nc1c(Br)cc([N+](=O)[O-])cc1[N+](=O)[O-] | 104% |
| Oc1ccc(O)c2c1C1(Cl)C(Cl)=C(Cl)C2(Cl)C1(Cl)Cl | 56.4% |

| Structure (SMILES) | growth |
| --- | --- |
| CN(C)P1(N(C)C)=NP(N(C)C)(N(C)C)=NP(N(C)C)(N(C)C)=N1 | 107% |
| CNC(=O)Oc1cccc(OC)c1 | 93.3% |
| C=C=[CH][Sn]([c]1ccccc1)([c]1ccccc1)[c]1ccccc1 | -73.5% (active) |
| C[C@]12CC[C@H]3[C@@H](C[C@@H]4N=C(c5ccc(O)cc5)S[C@@]45C[C@H](O)CC[C@]35C)[C@@H]1CC[C@@H]2O | 96.7% |
| CC1(C)N=C(N)N=C(N)N1c1ccc(CCCCc2ccc(S(=O)(=O)F)cc2)cc1 | 26.8% |
| Nc1c(Br)cc2c3c(cccc13)-c1ccccc1-2 | 90.4% |
| COc1cc2c(cc1OC)CN(C)C(C)C2 (stereo not drawn) | 94.2% |
| CC(C)C1c2ccc(O)cc2Oc2nc(N)c(C#N)c(N)c21 (stereo not drawn) | 103% |
| c1ccc2nc(OCCN3CC3)ccc2c1 | 79.9% |
| CC1(C)N=C(N)N=C(N)N1c1ccc(CNC(=O)Nc2ccc(S(=O)(=O)F)c(Cl)c2)c(Cl)c1 | 17% |
| c1ccc(-c2ccc3ccccc3[o+]2)cc1 | 90.2% |
| C[CH2][Pb]([CH2]C)([CH2]C)[O]C(=O)COc1ccccc1 | 8.52% (active) |
| COc1ccc(/C=C\c2cc(OC)c(OC)c(OC)c2)cc1N/C=C\C(=O)c1c[nH]c2ccccc12 | 26.1% |
| CCCC(C)(C)c1ccc2c(c1)OC(C)(C)[C@@H]1CC=C(C)C[C@@H]21 | 105% |
| OC1(c2ccc(Cl)cc2Cl)c2ccccc2C2=NCCN21 (stereo not drawn) | 92.4% |
| CC1(CF)NC(=O)NC1=O (stereo not drawn) | 94.3% |
| O=C(Nc1ccc(S(=O)(=O)F)cc1)Oc1ccccc1 | 104% |
